Laboratory results from PubChem BioAssay AID1903 (Southern Research Specialized Biocontainment Screening …, 2009).
Among all 310,000 compounds or so, about 1,200 (0.39%) were called active. How the calls were made is not given here. Only a sample is shown. Potency and affinity values are given separately.

target: Large T antigen (Simian virus 40) (UniProt P03070); assay: TAg ATPase/helicase activity blockers – biochemical (AID 1903); details: SV40 large T antigen ATPase/helicase inhibition assay; at 20 µM; hits give high values
Sequence (P03070 whole entry, looked up): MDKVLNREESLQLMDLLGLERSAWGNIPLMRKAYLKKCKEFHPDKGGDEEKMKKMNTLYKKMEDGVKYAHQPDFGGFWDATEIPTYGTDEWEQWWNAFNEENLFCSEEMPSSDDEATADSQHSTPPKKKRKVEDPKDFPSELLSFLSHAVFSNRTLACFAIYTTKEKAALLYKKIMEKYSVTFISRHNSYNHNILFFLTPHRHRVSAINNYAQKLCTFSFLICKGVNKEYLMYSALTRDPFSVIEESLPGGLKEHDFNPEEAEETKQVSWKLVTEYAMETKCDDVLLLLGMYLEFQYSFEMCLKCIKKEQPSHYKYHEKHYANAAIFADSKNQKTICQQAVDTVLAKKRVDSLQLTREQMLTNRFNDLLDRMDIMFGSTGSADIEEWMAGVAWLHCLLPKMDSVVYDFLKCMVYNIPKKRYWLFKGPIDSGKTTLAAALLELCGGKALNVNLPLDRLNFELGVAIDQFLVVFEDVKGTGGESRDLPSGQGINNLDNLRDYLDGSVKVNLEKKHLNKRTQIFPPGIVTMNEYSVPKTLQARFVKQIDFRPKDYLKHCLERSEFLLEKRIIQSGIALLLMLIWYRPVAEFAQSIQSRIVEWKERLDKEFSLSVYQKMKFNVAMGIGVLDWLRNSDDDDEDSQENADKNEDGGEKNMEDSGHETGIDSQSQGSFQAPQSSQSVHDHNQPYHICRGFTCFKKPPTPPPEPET

inhibition, inactive:
Cc1cc(=O)[nH]c(SCc2ccccc2)n1 -3.07%, CCN(c1ccccc1)S(=O)(=O)c1ccc2ccccc2c1 1.9%, COc1cccc(OC)c1C(=O)Nc1ccc([N+](=O)[O-])cn1 8.19%, CC(=O)c1ccc2c(c1)C1C=CCC1C(c1ccncc1)N2 (stereo not drawn) 7.95%, O=C(OC1CCCCC1)c1ccc2c(c1)C1C=CCC1C(C(=O)O)N2 (stereo not drawn) 33.8%, COc1cc(Cl)ccc1NC(=O)COc1ccccc1C(=O)NN 6.94%, COc1ccccc1NC(=O)COC(=O)c1ccccc1C(=O)N1CCN(c2ccccc2)CC1 6.53%, COc1ccc(N2CCN(C(=O)c3ccc(SC)cc3OC)CC2)cc1 18.7%, COc1cc(SC)ccc1C(=O)N1CCN(c2ccccc2)CC1 2.66%, COc1cc(SC)ccc1C(=O)N1CCN(Cc2ccc3c(c2)OCO3)CC1 18.1%, COc1cc(SC)ccc1C(=O)N1CCN(c2ccccc2OC)CC1 2.01%, Cc1ncc([N+](=O)[O-])n1Cc1ccc(Br)cc1 7.03%, CCc1cccc(C)c1NC(=O)CN(C)Cc1ccc(Br)cc1 9.47%, O=C(NCc1ccco1)C1CC(c2ccc(F)cc2)=NO1 (stereo not drawn) 6.38%, COC(=O)/C(C#N)=C\c1c(OC)[nH]c2ccccc12 8.82%, N#C/C(=C\c1c[nH]c2ccccc12)C(N)=O 5.89%, O=C(CN(c1ccccc1F)S(=O)(=O)c1ccccc1)Nc1ccccc1C(=O)N1CCOCC1 11.3%, Cc1cccc(NC(=O)c2ccc(N3CCOCC3)c([N+](=O)[O-])c2)n1 -1.72%, O=C(CNC(=O)c1cccc(F)c1)N/N=C/c1cccnc1 20.9%, C=C(C)CSc1nc2c(cc1C#N)CCC2 7.26%, CCn1c(COc2ccc(C)cc2)nc2ccccc21 3.75%, Cc1ccc(-c2nc(N)s[n+]2-c2ccccc2)cc1 13.6%, Cc1ccc(-c2nc3ccccc3nc2-c2ccccc2)cc1 0.76%, O=C1C(Cl)=C(N2CCCCC2)C(=O)N1Cc1ccccc1 0.56%, Cc1ccc(C(=O)N/C(=C\c2sccc2C)C(=O)NCc2ccco2)cc1 7.34%, Cc1ccc(C2=NOC(=O)/C2=C\c2ccccc2)cc1 59.5%, O=C1/C(=C\c2ccc(-c3ccccc3[N+](=O)[O-])o2)C(c2ccccc2)=NN1c1ccccc1 -3.41%, Cc1ccc(/C=C2\C(=O)ON=C2c2ccccc2)o1 -2.84%, O=C(O)/C(=C\c1ccc(-c2ccccc2[N+](=O)[O-])o1)c1ccccc1 10.1%, CC1=NOC(=O)/C1=C\c1ccc(-c2ccc(Cl)cc2Cl)o1 16.7%, COc1ccc(-c2ccc(/C=C3\C(=O)N(c4ccccc4)N=C3c3ccccc3)o2)c([N+](=O)[O-])c1 2.08%, O=C1COc2ccc(C(=O)COC(=O)c3sc4ccccc4c3Cl)cc2N1 7.71%, CCOc1ccc(CN(C)CC(=O)Nc2ccc(N3CCOCC3)cc2)cc1OC 6.36%, CC(NC(=O)c1ccccc1F)c1ccccc1 (stereo not drawn) 3.89%, O=C(NCCNC1CCN(Cc2ccccc2)CC1)c1cccs1 5.49%, O=C1CCCC(=O)C1CS(=O)(=O)c1ccccc1 14.9%, CCOC(=O)N1CCC(=NNc2nc3ccccc3s2)CC1 8.66%, CC1(C)C(=O)Nc2ccccc2N1C(=O)COC(=O)c1ccc(Cl)c(S(=O)(=O)NCc2ccccc2)c1 6.69%, O=C(Nc1ccccc1F)c1ccccc1C(=O)Nc1ccccc1F 14.6%, CCCCn1c(N)c(N(CCC(C)C)C(=O)CC2CCCC2)c(=O)[nH]c1=O 19.1%, COc1ccc(CC(=O)NN2C(=O)c3ccccc3C2=O)cc1 10.8%, O=C1c2ccccc2C(=O)N1CCc1c[nH]c2ccccc12 14.9%, O=C(O)Cc1c[nH]c2ccc(O)cc12 29.6%, CC(=O)NCCc1c[nH]c2ccc(OCc3ccccc3)cc12 17%, COc1ccc2[nH]cc(CCNC(C)=O)c2c1 -0.22%, O=C1c2ccccc2C(=O)N1CCCc1c[nH]c2ccc(Cl)cc12 8.17%, N[C@@H](Cc1c[nH]c2ccc(O)cc12)C(=O)O 20.5%, COc1ccccc1CCN1CCCC(CN(C)C(=O)c2ccc3nc[nH]c3c2)C1 (stereo not drawn) 6.91%, Cc1ccc(C)c(S(=O)(=O)N2CCCOC2CNC(=O)C(=O)NCCCn2ccnc2)c1 (stereo not drawn) 7.3%, Cc1[nH][nH]c(=O)c1C=NCc1cccc(C(F)(F)F)c1 8.38%, CC(=N)c1c(O)c2ccccc2oc1=O 20.4%, O=C(Oc1cccc(Cl)c1)N1CCOCC1 7.93%, NS(=O)(=O)c1ccc(NC(=O)COC(=O)c2cccc(S(=O)(=O)N3CCCC3)c2)cc1 11.7%, Cc1c(NC(=O)c2cccc(-c3cc4ccccc4oc3=O)c2)cccc1-c1nc2ncccc2o1 -0.4%, CCCCNc1nnc(Cc2ccc(Cl)cc2)c(=O)[nH]1 9.41%, COc1ccc(NC2CCCN(C(=O)CCN3Cc4ccccc4C3=O)C2)cc1 (stereo not drawn) 34.5%, O=C(CCCn1cncn1)N1CCCC(Nc2ccc(F)cc2)C1 (stereo not drawn) 5.07%, COc1ccc(NC2CCCN(C(=O)CCCn3cncn3)C2)cc1OC (stereo not drawn) 33.9%, COc1ccc(NC2CCCN(C(=O)CSc3ccncc3)C2)cc1 (stereo not drawn) 31.4%, COc1ccc(NC2CCCN(C(=O)CCN3CCCO3)C2)cc1 (stereo not drawn) 23%, O=C(CSc1ccccc1)N1CCCC(Nc2ccccc2)C1 (stereo not drawn) 7.87%, COc1ccc(S(=O)(=O)Nc2cc(C(=O)NC3CCCCCC3)ccc2N2CCOCC2)cc1 3.07%, CCc1nn(CC(=O)NCCCN2CCCC2=O)c(=O)c2cc3sccc3n12 -4.15%, Cc1ccc(NS(=O)(=O)c2c(C)[nH]c(C)c2C(=O)N2CCCCC2)c(Cl)c1 -2.05%, CCOC(=O)c1ccc(NC(=O)C(=O)NCc2ccccn2)cc1 -2.35%, CC(C)(CC(=O)O)CC(=O)Nc1ccc2c(c1)ncn2CCc1ccccc1 5.95%, O=C1NC(=O)/C(=C\c2ccc(Cl)nc2)S1 8.29%, Cc1c(N=C2C(=O)Nc3ccccc32)c(=O)n(-c2ccccc2)n1C 1.2%, CC(C)(C)c1ccc(/C=C2\SC(=O)N=C2N)cc1 5.32%, COc1ccc(/C=C2/SC(=O)NC2=O)cc1 12.9%, NC1=NC(=O)S/C1=C\c1ccc(F)cc1 8.64%, CCOc1cc(/C=C2\SC(N)=NC2=O)ccc1O 34.2%, COc1ccc(/C=C2\SC(=O)N=C2N)cc1OC 8.84%, Cc1c(N=C2NC(=O)/C(=C/c3cccc([N+](=O)[O-])c3)S2)c(=O)n(-c2ccccc2)n1C 4.3%, CCN(CC)CCSc1nc(O)c(C(C)C)c(=O)[nH]1 14.1%, COC(=O)[C@@H](Cc1c[nH]c2ccccc12)NC(=O)c1cc(=O)[nH]c2ccccc12 2.68%, CCOc1cc(S(=O)(=O)NC2CCCC2)ccc1Cl 2.79%, O=C(NCc1cccs1)C(=O)c1c[nH]c2ccccc12 -25.6%, Cc1occc1-c1nnc(SCC(=O)N2CCOCC2)o1 1.14%, O=S(=O)(Nc1nc2c(s1)CCCC2)c1ccc(Br)cc1 -1.56%, COc1ccc(/C=C(\NC(=O)c2ccccc2)C(=O)OCC2CCCN3CCCCC23)cc1OC (stereo not drawn) -3.64%, COc1ccc(/C=C/C(=O)OCC(=O)Nc2cc(S(=O)(=O)N(C)C)ccc2Cl)cc1 3.97%, COc1cccc(NC(=O)c2ccc(N3C(=O)C4CC=C(C)CC4C3=O)cc2)c1 (stereo not drawn) 7.31%, Cc1cccc(S(=O)(=O)Nc2nc3ccccc3nc2Nc2ccc3c(c2)OCO3)c1 17.6%, Cc1nc2ccc(Br)cc2c2c1CC(CBr)O2 (stereo not drawn) 10.6%, O=C(O)c1cccc(Nc2c3ccccc3nc3ccccc23)c1 -9.05%, Cc1ccc(O)c(Nc2c3ccccc3nc3ccccc23)c1 12.6%, CCCCNC(=O)OCCNC(=O)NC 7.67%, COc1ccc(N2CCC(CNC(=S)Nc3cc(C)ccc3C)C2)cc1 (stereo not drawn) 36.6%, COc1ccc(N2CCC(CNC(=S)Nc3cc(C)cc(C)c3)C2)cc1 (stereo not drawn) 28.6%, COc1ccc(N2CCN(CC(=O)Nc3c(C)cc(C)cc3C)CC2)cc1 24%, COc1ccc(N2CCC(CNC(=S)Nc3cccc(C)c3)C2)cc1 (stereo not drawn) 21.4%, COc1ccc(NC(=S)NCC2CCN(c3ccc(OC)cc3)C2)cc1 (stereo not drawn) 36.1%, COc1ccc(N2CCN(C(=S)Nc3cc(C)ccc3C)CC2)cc1 3.41%, Nc1nnnn1CC(=O)N/N=C/C=C/c1ccccc1 13.8%, CC(C)N=C(Nc1ccccc1)c1cccnc1 -1.87%, Cc1snc(SCc2ccc(F)cc2)c1C#N 10.8%, COc1ccc(NC(=O)c2ccc(-n3cnnn3)cc2)c([N+](=O)[O-])c1 -1.81%
